# Results: the supplement of paper PMC8728848
# This is one part of a sample in which the strongest signals are shown more often than they occur.
# What was measured:
# Assay in all cases: glycan array binding signal (z-score within array); higher = stronger binding
# Settings in all cases: glycan notation: IUPAC condensed, linker removed
# [1] = molecular target: Fuc(a1-2)Gal(b1-3)GlcNAc(b1-2)Man(a1-3)[Fuc(a1-2)Gal(b1-3)GlcNAc(b1-2)Man(a1-6)]Man(b1-4)GlcNAc(b1-4)GlcNAc
# Procedure, shortened: (§1)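 Glycan array data came from 3228 arrays in the Consortium for Functional Glycomics database, and only arrays with an available protein sequence were kept. Glycan names were put into IUPAC-condensed notation, and columns mapping to the same glycan were averaged. The binding signal is a within-array Z-score, averaged across arrays of one protein sequence run at different concentrations or buffers and across linkers. A negative Z-score can be read as non-binding.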
# [2] = molecular target: Fuc(a1-2)Gal(b1-3)[Fuc(a1-4)]GlcNAc(b1-2)Man(a1-3)[Fuc(a1-2)Gal(b1-3)[Fuc(a1-4)]GlcNAc(b1-2)Man(a1-6)]Man(b1-4)GlcNAc(b1-4)[Fuc(a1-6)]GlcNAc(b1-4)[Fuc(a1-6)]GlcNAc
# Procedure, shortened: as §1
# [3] = molecular target: Fuc(a1-2)Gal(b1-4)GlcNAc(b1-3)Gal(b1-4)GlcNAc(b1-2)Man(a1-3)[Fuc(a1-2)Gal(b1-4)GlcNAc(b1-3)Gal(b1-4)GlcNAc(b1-2)Man(a1-6)]Man(b1-4)GlcNAc(b1-4)GlcNAc
# Procedure, shortened: as §1
# [4] = molecular target: Fuc(a1-2)[Gal(a1-3)]Gal(b1-4)GlcNAc(b1-2)Man(a1-3)[Fuc(a1-2)[Gal(a1-3)]Gal(b1-4)GlcNAc(b1-2)Man(a1-6)]Man(b1-4)GlcNAc(b1-4)GlcNAc
# Procedure, shortened: as §1
# [5] = molecular target: Fuc(a1-2)[GalNAc(a1-3)]Gal(b1-4)GlcNAc(b1-3)Gal(b1-4)GlcNAc(b1-3)Gal(b1-4)GlcNAc
# Procedure, shortened: as §1
# [6] = molecular target: Fuc(a1-2)[GalNAc(a1-3)]Gal(b1-4)[Fuc(a1-3)]GlcNAc
# Procedure, shortened: as §1
# [7] = molecular target: Fuc(a1-3)[Gal(b1-4)]GlcNAc(b1-2)Man
# Procedure, shortened: as §1
# [8] = molecular target: Fuc(a1-3)[Gal(b1-4)]GlcNAc(b1-2)Man(a1-3)[Fuc(a1-3)[Gal(b1-4)]GlcNAc(b1-2)Man(a1-6)]Man(b1-4)GlcNAc(b1-4)GlcNAc
# Procedure, shortened: as §1
# [9] = molecular target: Gal(a1-3)[Gal(a1-4)]Gal(b1-4)GlcNAc
# Procedure, shortened: as §1
# [10] = molecular target: Gal(b1-3)GalNAc(b1-4)Gal(b1-4)Glc
# Procedure, shortened: as §1
# [11] = molecular target: Gal(b1-3)[Fuc(a1-4)]GlcNAc(b1-3)Gal(b1-4)[Fuc(a1-3)]GlcNAc
# Procedure, shortened: as §1
# [12] = molecular target: Gal(b1-3)[Neu5Ac(b2-6)]GalNAc
# Procedure, shortened: as §1
# Gal(b1-4)GlcNAc = molecular target: Gal(b1-4)GlcNAc
# Procedure, shortened: as §1
# [13] = molecular target: Gal(b1-4)GlcNAc(a1-6)Gal(b1-4)GlcNAc
# Procedure, shortened: as §1
# [14] = molecular target: Gal(b1-4)GlcNAc(b1-2)Man(a1-3)[Man(a1-6)]Man(b1-4)GlcNAc(b1-4)GlcNAc
# Procedure, shortened: as §1
# [15] = molecular target: Gal(b1-4)GlcNAc(b1-2)[Gal(b1-4)GlcNAc(b1-6)]Man(a1-6)[Gal(b1-4)GlcNAc(b1-2)Man(a1-3)]Man(b1-4)GlcNAc(b1-4)[Fuc(a1-6)]GlcNAc
# Procedure, shortened: as §1
# [16] = molecular target: Gal(b1-4)GlcNAc(b1-3)Gal(b1-4)GlcNAc(b1-2)[Gal(b1-4)GlcNAc(b1-3)Gal(b1-4)GlcNAc(b1-6)]Man(a1-6)[Gal(b1-4)GlcNAc(b1-3)Gal(b1-4)GlcNAc(b1-2)Man(a1-3)]Man(b1-4)GlcNAc(b1-4)GlcNAc
# Procedure, shortened: as §1
# [17] = molecular target: Gal(b1-4)GlcNAc(b1-3)Gal(b1-4)GlcNAc(b1-2)[Gal(b1-4)GlcNAc(b1-3)Gal(b1-4)GlcNAc(b1-6)]Man(a1-6)[Gal(b1-4)GlcNAc(b1-3)Gal(b1-4)GlcNAc(b1-2)Man(a1-3)]Man(b1-4)GlcNAc(b1-4)[Fuc(a1-6)]GlcNAc
# Procedure, shortened: as §1
# [18] = molecular target: Gal(b1-4)GlcNAc(b1-3)Gal(b1-4)GlcNAc(b1-3)Gal(b1-4)GlcNAc(b1-2)Man(a1-3)[Gal(b1-4)GlcNAc(b1-3)Gal(b1-4)GlcNAc(b1-3)Gal(b1-4)GlcNAc(b1-2)Man(a1-6)]Man(b1-4)GlcNAc(b1-4)[Fuc(a1-6)]GlcNAc
# Procedure, shortened: as §1
# [19] = molecular target: Gal(b1-4)GlcNAc(b1-3)Gal(b1-4)GlcNAc(b1-6)[Gal(b1-3)]GalNAc
# Procedure, shortened: as §1
# Gal(b1-6)Gal = molecular target: Gal(b1-6)Gal
# Procedure, shortened: as §1
# [20] = molecular target: GalNAc(b1-4)GlcNAc(b1-2)Man
# Procedure, shortened: as §1
# GalNAc3S(b1-4)GlcNAc = molecular target: GalNAc3S(b1-4)GlcNAc
# Procedure, shortened: as §1
# Glc(b1-6)Glc = molecular target: Glc(b1-6)Glc
# Procedure, shortened: as §1
binder,measurement,setting,value
"BT4246 (Bacteroides thetaiotaomicron), Q89ZX5 (protein) MGSSHHHHHHENLYFQGHMASDYLDVVPPEQPNIDDAMSSPTRALGFLYSCYGGVSTDLPSAYLGEINSTTDEYVLPYSWNTDGYWGAYAFNTASSTNQDWLWGTTYQYIGQCYLFLQKLENAGSDIASDAEKEQWRAECQFLVAYYHFATLRRYGPIPITDSYIPMDTPTSEYNGRFHFDYCVDWIANQLDEAAKVLPANRTVTNEWGRATSTIAKAVKARLLLYAASPLWNGSFPYPNWQNENFETPGYGKALVSNTYDKSKWERALAACQEALTLATTSGDRELYDDDEYYSRQSLNLPFVPGVADVEDNKEFLKNVMKMRYAVSTRESEGNKEIIWGLSNQFDFYSRYPLRILKKSDGTWHAGYSGVSPTLYTFEHFYTANGKLPEKDLDFTPSSEWFESAGISSREDIIKLNVGREPRFYAWMAFDGGDYGTKFAAGSPLKLEMRNSEMHGYNPSLFNRDHSVTGFLTQKFVDPVTEFYTAGGSTSGTSAPTILFRLAELYLNVAECHAALGNTQEAIDALNPVRERAGIPKLTLADITNNMTIKDWVHNERFVELWNEGHRFFDVRRWAEGAKYFGANKREGLNAEVQSPTFEEFNKRTTVDAPYVWENRMYLNPVFYNEVYKNPQMVQAPGY",glycan array binding signal (z-score),[1],3.2
same,glycan array binding signal (z-score),[2],-0.111
same,glycan array binding signal (z-score),[3],0.084
same,glycan array binding signal (z-score),[4],2.43
same,glycan array binding signal (z-score),[5],0.74
same,glycan array binding signal (z-score),[6],-2.1
same,glycan array binding signal (z-score),[7],0.571
same,glycan array binding signal (z-score),[8],-0.536
same,glycan array binding signal (z-score),[9],0.656
same,glycan array binding signal (z-score),[10],2.02
same,glycan array binding signal (z-score),[11],-0.234
same,glycan array binding signal (z-score),[12],-0.388
same,glycan array binding signal (z-score),Gal(b1-4)GlcNAc,-1.31
same,glycan array binding signal (z-score),[13],-0.67
same,glycan array binding signal (z-score),[14],2.35
same,glycan array binding signal (z-score),[15],-0.607
same,glycan array binding signal (z-score),[16],2.71
same,glycan array binding signal (z-score),[17],0.32
same,glycan array binding signal (z-score),[18],0.125
same,glycan array binding signal (z-score),[19],-0.514
same,glycan array binding signal (z-score),Gal(b1-6)Gal,0.501
same,glycan array binding signal (z-score),[20],-0.775
same,glycan array binding signal (z-score),GalNAc3S(b1-4)GlcNAc,1.88
same,glycan array binding signal (z-score),Glc(b1-6)Glc,-2.27
